Consider eleven molecules from PubChem BioAssay (NCI).

Several values for one entry are separate records, joined by “and”; a condition that tells them apart may be missing. Equal entries are not always repeated. The panel holds about 83,000 compounds, 20% with a hit somewhere; the sample as a whole holds those more often.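 Values shown are percent growth following 48 h exposure of cells in 96-well plates to a single concentration of compound; below 10 was considered active.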 Unmarked numbers belong to inactive results. Activity calls are given as the source filed them.

Test systems include SK-MEL-2 melanoma; EKVX NSCLC; SN12C renal; UO-31 renal; TK-10 renal; ACHN renal; CAKI-1 renal; A498 renal; CCRF-CEM leukemia; MOLT-4 leukemia.
What all share (assay): NCI-60 one-dose screen, 48 h (100 = growth as untreated, 0 = no growth, -100 = all killed)
Conditions in all cases: 10 µM unless noted

`O=C1C=CC(=O)N1Cc1ccco1`: the growth in the assay with SK-MEL-2 melanoma was 28.8%; in the assay on EKVX NSCLC, 103%; in the assay on SN12C renal, 87.3%; in the assay with UO-31 renal, 62.6%; in the assay on TK-10 renal, 94.4%; in the assay on ACHN renal, 5.76% (active). Also, the growth in the assay with CAKI-1 renal was 40%; in the assay with A498 renal, 110%; in the assay on CCRF-CEM leukemia, 101%; in the assay with MOLT-4 leukemia it was 79.5%.

Turning to `CC(C)(C)OC(=O)c1ccc(NCc2cc(O)ccc2O)cc1`, the growth with SK-MEL-2 melanoma was 47.7%; with EKVX NSCLC, 50.1%; in the assay with SN12C renal, 7.05% (active); in the assay with UO-31 renal, -95.1% (active); with TK-10 renal, 2.52% (active); in the assay on ACHN renal, -67.3% (active). The growth in the assay on CAKI-1 renal was -36% (active); in the assay on A498 renal it was 25.1%; in the assay with CCRF-CEM leukemia, -1.62% (active); with MOLT-4 leukemia it was 5.04% (active).

On to `COc1ccc(/C=N/Nc2nc3ccccc3s2)cc1`, for which the growth with SK-MEL-2 melanoma is 117%; in the assay on EKVX NSCLC it was 67.4%; with SN12C renal, 89%; in the assay on UO-31 renal, 62.6%; in the assay with TK-10 renal it was 112%; in the assay with ACHN renal, 90.6%. Further, the growth in the assay with CAKI-1 renal was 79.9%; with A498 renal, 115%; in the assay with CCRF-CEM leukemia, 34.7%; with MOLT-4 leukemia, 85.8%.

Regarding `Cn1c(-c2ccccc2)cc(=O)cc1-c1ccccc1`, the growth in the assay on SK-MEL-2 melanoma is 10.8%; in the assay with EKVX NSCLC, 121%; in the assay on SN12C renal, 92.6%; in the assay on UO-31 renal, 79%; in the assay on TK-10 renal, 91.5%; in the assay with ACHN renal, 0.204% (active). The growth was 83.6% with CAKI-1 renal, 106% in the assay on A498 renal, 79.8% in the assay with CCRF-CEM leukemia and 81.4% with MOLT-4 leukemia.

In the case of `COc1ccc(C(=O)C(O)c2ccc(OC)cc2)cc1` (stereo not given), the growth was 111% and 108% in the assay with SK-MEL-2 melanoma; 107% and 110% in the assay with EKVX NSCLC; 113% and 112% with SN12C renal; 89.1% and 90.7% with UO-31 renal; 102% and 107% in the assay on TK-10 renal; 109% and 112% in the assay on ACHN renal. The growth was 104% and 100% in the assay with CAKI-1 renal; 97.4% and 104% in the assay with A498 renal; 108% and 105% in the assay with CCRF-CEM leukemia; 107% and 100% with MOLT-4 leukemia.

With `CN(C)CC(CN(C)C)C(O)c1ccccc1` (stereo not given), the growth was 94.4% in the assay with SK-MEL-2 melanoma; 96.1% in the assay with EKVX NSCLC; 103% with SN12C renal; 96.1% in the assay with UO-31 renal; 89.5% in the assay on TK-10 renal; 105% in the assay on ACHN renal. The growth in the assay on CAKI-1 renal was 98.2%; with A498 renal, 109%; in the assay with CCRF-CEM leukemia it was 104%; in the assay with MOLT-4 leukemia it was 106%.

Take `Cc1ccc([N+](=O)[O-])cc1Br`: the growth in the assay on SK-MEL-2 melanoma is 95.6%; with EKVX NSCLC it was 101%; with SN12C renal it was 98.2%; in the assay with UO-31 renal it was 92.1%; with TK-10 renal, 97.1%; with ACHN renal, 98.3%. Moreover, the growth in the assay on CAKI-1 renal is 101%; in the assay with A498 renal it was 88.5%; with CCRF-CEM leukemia it was 105%; with MOLT-4 leukemia, 81.7%.

Turning to `Cn1c(N)c(N=O)c(=O)n(C)c1=O`, the growth in the assay with SK-MEL-2 melanoma is 108% and 102%; in the assay with EKVX NSCLC, 97.4% and 95.9%; in the assay on SN12C renal, 109% and 93.8%; with UO-31 renal, 82% and 92.5%; in the assay on TK-10 renal it was 120% and 92.8%; with ACHN renal it was 109%. Also, the growth is 102% in the assay on CAKI-1 renal; 99% and 78% in the assay on A498 renal; 106% and 116% in the assay with CCRF-CEM leukemia; 93.9% and 117% in the assay on MOLT-4 leukemia.

As to `COC(=O)c1nc(=S)[nH]c(C(=O)OC)c1C(=O)c1ccc(OC)cc1`, the growth with SK-MEL-2 melanoma was 104%; in the assay with EKVX NSCLC, 107%; with SN12C renal, 98.5%; in the assay with UO-31 renal, 86.8%; in the assay on TK-10 renal, 110%; in the assay with ACHN renal, 105%. Further, the growth with CAKI-1 renal is 94.5%; with A498 renal, 116%; in the assay on CCRF-CEM leukemia it was 101%; in the assay with MOLT-4 leukemia, 107%.

As to `CC1(C)OC(=O)C(=Cc2ccc(C#N)cc2)C(=O)O1`, the growth in the assay on SK-MEL-2 melanoma was 93.7%; in the assay on EKVX NSCLC, 102%; with SN12C renal, 104% and 112%; in the assay with UO-31 renal, 94.3% and 87.1%; with TK-10 renal, 98.3% and 101%; in the assay with ACHN renal it was 108% and 98.1%. For the same molecule, the growth in the assay with CAKI-1 renal was 102% and 99.3%; in the assay with A498 renal, 104% and 94.8%; with CCRF-CEM leukemia it was 102% and 97.1%; with MOLT-4 leukemia it was 103% and 80.1%.

For `c1ccc2c[n+](Cc3ccc4ccccc4n3)ccc2c1`, the growth was 102% with SK-MEL-2 melanoma; 82.5% in the assay with EKVX NSCLC; 80% in the assay with SN12C renal; 82.4% with UO-31 renal; 99.9% with TK-10 renal; 99.8% in the assay on ACHN renal. Also, the growth with CAKI-1 renal is 102%; with A498 renal it was 79.4%; in the assay with CCRF-CEM leukemia it was 76.8%; with MOLT-4 leukemia it was 92.4%.
